# Over roughly 33,000 sequences, “E-score (-0.5 to 0.5)” has its median near -0.0059; the highest 2% begin near 0.26. The list comes from a sample in which the highest values are over-represented; it also holds similar and randomly drawn sequences.
# Target: T1, Cin5 (UniProt P40917)
# T1 sequence: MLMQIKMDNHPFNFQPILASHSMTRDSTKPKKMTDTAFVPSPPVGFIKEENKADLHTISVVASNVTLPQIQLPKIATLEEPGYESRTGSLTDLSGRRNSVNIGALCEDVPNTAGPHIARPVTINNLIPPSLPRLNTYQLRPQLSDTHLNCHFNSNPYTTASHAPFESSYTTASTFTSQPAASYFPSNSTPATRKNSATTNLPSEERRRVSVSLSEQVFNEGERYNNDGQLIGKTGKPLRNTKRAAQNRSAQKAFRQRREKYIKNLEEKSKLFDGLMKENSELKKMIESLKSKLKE
# Test: PBM E-score (8-mer binding enrichment) (E-score (-0.5 to 0.5)); higher = stronger / more preferred TF binding
# Settings: protein concentration: 100 nM; construct: GST-full length
# Procedure: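 Universal 'all 10-mer' protein binding microarrays (Agilent AMADID 015681) probed with GST-tagged S. cerevisiae TFs (full-length or DBD) made by in vitro transcription/translation (PURExpress), about 100-200 nM. Bound TF was detected with fluorescent anti-GST. Each ungapped 8-mer (which stands for itself and its reverse complement) is scored by the PBM enrichment score (E-score), a modified Wilcoxon-Mann-Whitney statistic from -0.5 to +0.5, computed with the Universal PBM Analysis Suite. Scale: above 0.35 generally sequence-specific binding.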
row,Sequence,PBM E-score
1,ACAATGTG,0.0255
2,AACATAAA,0.0668
3,CCGTAAGC,0.332
4,GAAATTAA,0.273
5,GCACATAA,0.0702
6,ATTAATCA,0.263
7,AGACTCCG,-0.121
8,GATATGGA,0.244
9,CTGACTTA,0.298
10,AGTGAGTG,-0.0867
11,TCACCGGA,0.0333
12,CTTTATTA,0.0651
13,CATATTTC,0.0909
14,GTATTGTA,0.274
15,GATATTAC,0.315
16,TATGGTAA,0.288
17,GCACGTAA,-0.00694
18,CATATAAA,0.138
19,GAGGGGGA,-0.324
20,ATTATAAT,0.265
21,ATTACATA,0.355
22,AGTAAGCA,0.283
23,CCCTGCAA,-0.132
24,ACATAAAT,0.28
25,AAATCATA,0.198

row,Sequence,PBM E-score
1,AGTGAGTA,0.284
2,ATTAGTCG,0.193
3,AATGATAA,0.227
4,CTGATTAA,0.108
5,CTGCCCAC,-0.151
6,GAATTCTC,0.0994
7,CAGGGACA,-0.0907
8,GAGCAGAA,-0.0414
9,AGGGCACG,-0.206
10,AAGCACAT,0.206
11,GAACGTAA,0.297
12,AAAATGGA,0.29
13,ACTGATTA,0.249
14,GAATCTGA,-0.0334
15,GACTGAAA,-0.0204
16,TTAGTAAA,0.269
17,AGGCGGCG,-0.0941
18,GAGACGAA,0.0297
19,GGATGGCC,-0.296
20,GCCTATTA,0.177
21,CAGCTCCC,-0.305
22,CAACCCGG,-0.222
23,ATTAACAA,0.274
24,CTGTAAGC,0.0794
25,ATGTGCGA,-0.106

row,Sequence,PBM E-score
1,ATGATTAG,0.223
2,CCGACCGG,-0.211
3,CGTGAAAG,-0.0748
4,AAATGATG,0.207
5,CGGAAATA,0.33
6,GAGAAGAC,-0.0329
7,CTACACCA,-0.00077
8,CTGCTATA,0.117
9,ATGGTAGG,-0.0925
10,TTAATCAA,0.166
11,CGCATCGC,-0.195
12,AATTACGA,0.313
13,CTTACACC,-0.0748
14,AGGTAATA,0.296
15,ATTTAATA,0.295
16,GTATAAGA,0.0464
17,GCTTCTAA,-0.109
18,CTGCTTTC,0.058
19,GGATTGAA,0.104
20,AAATACTA,0.112
21,CTTAGCTC,-0.106
22,GATAGTAA,0.195
23,CTAATTAC,0.24
24,ATGACGCA,0.195
25,GACCGCCA,-0.0859

row,Sequence,PBM E-score
1,GGCGTGAA,-0.183
2,ATTAACTA,0.272
3,AGTAGATA,0.306
4,ATTAATGA,0.29
5,TGAGACCA,-0.078
6,CTCCATTA,-0.0341
7,CATTATCG,0.0028
8,ATTGAGTC,0.103
9,TTACGCAA,0.306
10,CACCCGGC,-0.351
11,CCTTCATA,0.0109
12,CGGGTGTA,0.0316
13,AAAGAGCG,0.0467
14,CACAGCAG,0.0514
15,GCCCAATA,0.0485
16,AGGAAATA,0.164
17,CAATTATG,0.141
18,CTCTGATC,-0.162
19,GGGACATA,0.0818
20,CAAGAATC,0.133
21,AGCAGAGA,0.0498
22,GGTATTAC,0.271
23,AACCGAAC,-0.0782
24,TTAATAAA,0.287
25,AACGTAAG,0.274

row,Sequence,PBM E-score
1,AATAATAG,0.198
2,CAAAGAAA,0.0585
3,AACCTCCG,-0.183
4,GCCCATCA,-0.115
5,CAACAATA,0.155
6,CACGGGCC,-0.296
7,ATTAATGG,0.156
8,ATTACAGG,0.244
9,CCAAAATA,0.113
10,ATATAACG,0.273
11,CTCAAACA,0.0626
12,CCTAATTA,0.0517
13,CCCGATAA,-0.0584
14,CTTAGTAA,0.392
15,CTTAGCTA,0.151
16,ACGCGCGC,0.158
17,AGTCCCTA,-0.176
18,GATAGATA,0.0426
19,CTTTATGC,-0.0141
20,ATTAGGTA,0.271
21,ATGCTTAC,0.265
22,GTTATCTA,0.131
23,CCTAATCG,0.155
24,GGTATAAA,0.154
25,AATCACCG,0.0462

row,Sequence,PBM E-score
1,CGGGCCCC,-0.12
2,GGAATCCA,0.0132
3,GCGCGCGC,0.306
4,CAACGGTA,-0.181
5,AGTATCAC,0.0484
6,CACTGAGG,-0.0826
7,ACCGCGAC,-0.104
8,ATCACCTG,0.148
9,AAATTCCA,0.295
10,GACATAAC,0.276
11,CACATAAC,-0.00529
12,GCCTCCGC,-0.203
13,CGACACCC,-0.0488
14,ATACCTAT,0.176
15,GATTTCGA,0.11
16,GTACGTAC,-0.00455
17,CTAAATAA,0.0261
18,ACCGTTTA,-0.034
19,ATGATGTG,0.145
20,CTGACATA,0.153
21,AATCATCA,0.229
22,GTTAATCA,0.239
23,CAATACAA,0.308
24,AAAAGCTT,-0.127
25,CCTGCGAG,-0.0365

row,Sequence,PBM E-score
1,AAGATATA,0.152
2,AAGTATAA,0.216
3,AAAAACCA,0.0166
4,GTTCAGTA,0.0391
5,GCGCGCGA,0.104
6,TGGTCGAA,-0.242
7,CGTGTTGC,-0.119
8,AATCATAC,0.206
9,CACGGGGG,-0.401
10,TAACGGAA,0.322
11,AATTACGT,0.278
12,CTATAACC,-0.144
13,GAACAATA,0.229
14,AATATCGG,0.179
15,ATAAATAG,0.102
16,CTACCCTA,-0.101
17,GAAGTCCA,-0.133
18,CATTATTA,0.223
19,CAATTCCA,0.0576
20,AATAGAAT,0.106
21,AATTTTTC,0.057
22,ACAGCGAA,-0.00314
23,ATGTATTC,0.104
24,AAGCAGAT,0.128
25,ATTATTTG,0.206

row,Sequence,PBM E-score
1,ACAGCTTG,0.11
2,AGACACCT,-0.048
3,GATCTCAA,0.112
4,ATTTGGTA,0.252
5,CAGAGTAA,-0.0253
6,AGGACCGG,-0.294
7,CGTGCGGC,-0.139
8,GCCTAACC,-0.12
9,ACCACGAT,0.161
10,CTCAGCGC,0.0746
11,CTGTAATC,0.128
12,ACTACTAA,0.177
13,GATTATGA,0.291
14,CCGCCCCA,0.109
15,AGTAATCG,0.262
16,ACAACATC,0.0575
17,AATATATT,0.363
18,GGACAGGA,-0.275
19,TATAATGA,0.21
20,AATTCGCC,0.154
21,CGTAAGCC,0.39
22,CGGTGGTC,-0.098
23,CAAATATG,0.117
24,AGCCTAAA,-0.0722
25,GCAGGAGC,-0.285

row,Sequence,PBM E-score
1,TATATATA,0.369
2,AGCAGCCC,-0.142
3,ACTTAATC,0.133
4,GGTAATCA,0.289
5,ATAATTTA,0.332
6,ATTCGTAA,0.304
7,CATCTCAG,0.268
8,CACATACA,9e-05
9,CGGGTAGC,-0.214
10,ATCATTAA,0.221
11,ACCTACGT,0.0549
12,ATACTAAG,0.012
13,ATTATGCC,0.15
14,CTCTGGAC,0.0765
15,AAACTAAG,0.185
16,CAGTAATA,0.254
17,TAAATATA,0.261
18,ATGTCAGC,0.272
19,CGTACATA,0.191

# From the supplement of paper PMC3334620
